Measurements taken from publication PMC4336329 (PLoS ONE, 2015).
Among all 310,000 compounds or so, about 14,000 (4.5%) showed an effect of 50% or more. The effect is printed as a negative number. The list comes from a sample in which strong results are over-represented; it also holds similar structures and randomly drawn compounds.

What follows are molecules tested against human ether-à-go-go-related gene (hERG) potassium channel (human, UniProt Q12809) (assay: primary screen, population patch clamp on CHO cells stably expressing hERG; higher = less effect of the substance).
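Also: peak tail current of the secondary pulse compared with the same well before compound.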

human ether-à-go-go-related gene (hERG) potassium channel, sequence (Q12809 whole entry, looked up): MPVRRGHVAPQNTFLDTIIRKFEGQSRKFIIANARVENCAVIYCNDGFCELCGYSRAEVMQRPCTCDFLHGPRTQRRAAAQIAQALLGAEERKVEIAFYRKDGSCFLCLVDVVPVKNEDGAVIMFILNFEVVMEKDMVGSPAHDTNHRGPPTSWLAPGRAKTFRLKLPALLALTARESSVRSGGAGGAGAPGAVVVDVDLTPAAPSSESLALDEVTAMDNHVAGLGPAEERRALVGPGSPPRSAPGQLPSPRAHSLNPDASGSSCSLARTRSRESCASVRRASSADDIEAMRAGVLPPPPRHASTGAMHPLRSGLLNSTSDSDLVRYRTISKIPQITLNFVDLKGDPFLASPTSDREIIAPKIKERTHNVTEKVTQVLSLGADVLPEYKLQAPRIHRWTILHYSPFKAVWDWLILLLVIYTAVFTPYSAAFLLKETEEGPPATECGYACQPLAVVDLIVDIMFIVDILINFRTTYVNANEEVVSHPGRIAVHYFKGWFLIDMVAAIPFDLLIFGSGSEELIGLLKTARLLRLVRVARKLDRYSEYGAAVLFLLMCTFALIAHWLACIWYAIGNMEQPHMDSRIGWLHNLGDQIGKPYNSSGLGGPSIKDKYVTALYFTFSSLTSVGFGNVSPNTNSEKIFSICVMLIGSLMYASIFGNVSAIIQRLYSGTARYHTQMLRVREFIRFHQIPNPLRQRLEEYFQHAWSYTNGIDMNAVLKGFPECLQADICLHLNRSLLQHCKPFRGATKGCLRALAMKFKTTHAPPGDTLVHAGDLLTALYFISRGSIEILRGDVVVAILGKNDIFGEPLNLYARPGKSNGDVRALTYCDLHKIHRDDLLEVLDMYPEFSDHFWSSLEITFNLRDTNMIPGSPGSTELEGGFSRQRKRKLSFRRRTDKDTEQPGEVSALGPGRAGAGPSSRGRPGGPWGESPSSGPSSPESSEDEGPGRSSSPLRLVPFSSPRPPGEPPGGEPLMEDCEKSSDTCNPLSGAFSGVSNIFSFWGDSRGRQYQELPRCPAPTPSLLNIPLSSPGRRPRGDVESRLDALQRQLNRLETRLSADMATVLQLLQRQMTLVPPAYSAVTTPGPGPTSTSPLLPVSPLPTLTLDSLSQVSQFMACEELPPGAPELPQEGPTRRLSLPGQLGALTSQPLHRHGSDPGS

SMILES | hERG current change (%, negative = inhibition) at 10uM [%]
CCOC(=O)C1(CCOc2ccccc2)CCN(Cc2cnc(C)s2)CC1 | -62.4
COC(=O)Oc1ccc(/C=N/NS(=O)(=O)c2ccccc2)cc1OC | 21.2
O=C(c1ccc(Cl)cc1)C1CCCN(C(=O)c2csnn2)C1 (stereo not drawn) | 0.734
NC(=O)[C@H]1CC2(CC(c3cccc(NC(=O)COc4ccc(Cl)cc4)c3)=NO2)CN1C(=O)c1ccc(Cl)cc1 (stereo partly drawn) | -9.96
Fc1ccc(CN2CCN(c3ncnc4scc(-c5ccc(F)cc5)c34)CC2)cc1 | 5.9
CN1CCN(c2ccc(S(=O)(=O)N3CCCCC3)cc2NC(=O)c2ccc(C#N)cc2)CC1 | -41.7
COc1cc(NC2=Nc3cccc4cccc2c34)cc(OC)c1OC | 1.72
Cc1cc(C(=O)Nc2c(C)nn(Cc3ccc(Cl)cc3)c2C)no1 | -15.4
O=C(Nc1ccccc1)C(Cc1cccs1)c1nn[nH]n1 (stereo not drawn) | -0.965
Cc1cc(OC(=O)c2cccs2)ccc1C(C)C | 12.1
CC(C)c1ccc2oc(=O)cc(CN3CCCCC3)c2c1 | -12.8
CCOC(=O)C1=C(C)N=C2SCCC(=O)N2C1c1cccs1 (stereo not drawn) | -10.2
CCN(CC(=O)NCc1cccs1)S(=O)(=O)c1c(F)cccc1F | 0.594
COc1ccc(/C=N\NC(=O)CCN2CCN(c3ccccc3)CC2)cc1OC | -56.9
O=C(NCCc1ccccc1)c1cnc2ccccn2c1=O | -12
COc1cc(/C=C/C(=O)NCc2cccnc2)cc(OC)c1OC | 0.841
Cc1ccc(-c2c(C#N)c(N)n(-c3ccccc3)c(=O)c2C#N)cc1 | 20.3
CCOc1ccc(NC(=O)C2CC(=O)OC2c2ccccc2)cc1 (stereo not drawn) | 6.5
O=C1NC(=O)C2(CCC(C(=O)O)C2)N1 (stereo not drawn) | 19.3
CC1(C)CC(=O)C2=C(C1)OC(N)=C(C#N)C2c1ccccc1 (stereo not drawn) | -14.4
Cc1ccc(OCCCCN2CCCCC2)c(Br)c1.O=C(O)C(=O)O | -62.6
Cc1ccc2c(C(=O)CN3CCN(C4CCCCC4)CC3)c(C)[nH]c2c1 | -55.1
COc1ccc(C(=O)/C=C/c2cn(CC(O)CN3CCOCC3)c3ccccc23)cc1 (stereo not drawn) | 3.55
O=C(NN1CC(C(=O)OCc2ccccc2F)CC1=O)c1ccccc1 (stereo not drawn) | -56.8
CC12CCC(C(=O)N(CCCCN3CCN(Cc4ccccc4)CC3)C1=O)C2(C)C.Cl (stereo not drawn) | -45.2
O=C(CN1N=C(c2ccc(Cl)cc2)CCC1=O)NCc1cccnc1 | -26.4
Cn1c(CN2CCCC2)nc2cc(NC(=O)COc3ccc([N+](=O)[O-])cc3)ccc21 | -38.6

SMILES | hERG current change (%, negative = inhibition) at 10uM [%]
COc1ccc(C2c3ccc(O)cc3Oc3ncn4nc(-c5ccccn5)nc4c32)cc1 (stereo not drawn) | 17.9
CCN(CC(=O)NC(=O)NC1CCCCC1)Cc1nc2ccccc2c(=O)[nH]1 | -8.1
CC(=O)N1CCN(C(=O)c2cc(-c3cccc4ccccc34)nc3ccccc23)CC1 | -28.9
CCSc1nc(O)cc(=O)n1-c1ccc(OC)cc1 | 3.73
CCC(=O)N1N=C(c2ccc(NS(=O)(=O)CC)cc2)CC1c1ccc(C)cc1 (stereo not drawn) | -14.1
COCCSc1nc2c(c(=O)[nH]c(=O)n2C)n1Cc1cccc(C)c1 | -45.6
CCCC(O)(CCN1CCOCC1)c1ccc(Br)cc1.Cl (stereo not drawn) | -20.7
CC1CSc2nnc(CCc3ccccc3)n21 (stereo not drawn) | 8.26
CCn1c(SCC(=O)Nc2ccc(NC(C)=O)cc2)nc2c1c(=O)n(C)c(=O)n2C | 24.7
Cc1cnc(CN2CCc3c([nH]c4ccccc34)C2C2CCCCC2)[nH]1 (stereo not drawn) | -62.6
Cc1c(C(=O)Nc2cccc(Cl)c2)cn2c(nc3ccccc32)c1C#N | 6.75
O=C(Cc1cccs1)N1CCN(c2cccc(Cl)c2)CC1 | -12
CCOC(=O)N1CCN(Cc2nc(-c3ccc(Cl)cc3)no2)CC1 | -30.6
CCCCn1c(O)c(C(C)=NC(Cc2c[nH]c3ccccc23)C(=O)OC)c(=O)[nH]c1=O (stereo not drawn) | -52.1
COc1cccc(CC2(CO)CCCN(Cc3cc(F)ccc3-n3cccn3)C2)c1 (stereo not drawn) | -77.3
O=C(Cc1ccc([N+](=O)[O-])cc1)N/N=C/c1ccc([N+](=O)[O-])o1 | -64.7
Cc1cc(OCc2cc(C(=O)N(C)C3CCOCC3)no2)cc(C)c1Cl | -13.5
Cc1ccc(-n2c(O)c(C=NC3CCS(=O)(=O)C3)c3ccccc3c2=O)c(C)c1 (stereo not drawn) | -0.346
COC(=O)c1cc(S(=O)(=O)NCC2CCN(Cc3ccc(F)cc3)CC2)cn1C | -19.6
COc1cc2ccccc2cc1C(=O)N(CCN(C)C)c1nc2ccc(C)cc2s1.Cl | -11.2
CNC(=S)N/N=C/c1ccccc1OCC(=O)O | 18.4
Cl.O=C(CN1CCCC1)Nc1ccc(Br)cc1 | -1.25
Cc1ccc2oc(C(=O)NCC(c3ccco3)N(C)C)c(C)c2c1 (stereo not drawn) | -8.52
Cc1[nH]c2ccccc2c1Cc1nnc(SCC(=O)NCc2ccco2)o1 | 4.19
CCOCCCN(C)C1CCN(C(=O)c2oc3ccccc3c2NC(=O)c2ccc(F)cc2)CC1 | -77.5
Cc1ccc(NC(=O)c2nc[nH]c2C(=O)N2CCN(c3ccccc3)CC2)cc1 | 8.53
Cn1c(=O)n(C)c2cc(NC(=O)COc3ccc(F)cc3F)ccc21 | -13.6
